“And” between values parts separate entries of the source, which are not always exact repeats. Equal entries are not always repeated. Results filed as inconclusive are left out. Some structures have more than one record in an assay (separate samples or runs), and their calls can disagree. The source made the active and inactive calls. How the source made its calls, unless noted: active means hit-call score of the fitted dose curve at least 0.9, where 1 is the maximum; inconclusive means response in the unintended direction; inactive means score below 0.9.
Columns and labels:
[1] = biological target: Nuclear receptor subfamily 1 group I member 2 (Mus musculus) (UniProt O54915); assay: ATG_mPXR_XSP2: Attagene TRANS-FACTORIAL Multi-Species (XSP1) HepG2 Assay for mouse Pregnane X Receptor (PXR) (AID 2283831)
Nuclear receptor subfamily 1 group I member 2 (Mus musculus), sequence (O54915 whole entry, looked up): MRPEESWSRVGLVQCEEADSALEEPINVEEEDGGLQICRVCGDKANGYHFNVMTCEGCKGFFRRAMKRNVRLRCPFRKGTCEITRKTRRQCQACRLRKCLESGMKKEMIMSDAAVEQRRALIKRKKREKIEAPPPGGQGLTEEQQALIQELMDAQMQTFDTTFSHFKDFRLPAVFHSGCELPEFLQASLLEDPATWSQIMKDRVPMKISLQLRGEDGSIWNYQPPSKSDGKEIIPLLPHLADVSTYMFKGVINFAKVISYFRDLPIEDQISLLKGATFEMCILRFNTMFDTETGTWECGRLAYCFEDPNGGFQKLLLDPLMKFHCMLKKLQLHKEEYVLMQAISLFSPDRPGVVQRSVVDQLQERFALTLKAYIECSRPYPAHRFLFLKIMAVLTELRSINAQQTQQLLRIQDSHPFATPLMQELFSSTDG
Procedure: ATG_XSP2_multi-species_TRANS is a cell-based, multiplexed assay created by modifying the existing Attagene TRANS-FACTORIAL system to include a panel of nuclear receptors from some or all the following species: human (Homo sapiens), mouse (Mus musculus), frog (Xenopus laevis), zebrafish (Danio rerio), chicken (Gallus gallus), and turtle (Chrysemys picta). The ECOTOX-FACTORIAL format uses HepG2, a human liver cell line, with measurements taken at 24 hours after chemical dosing in a 24-well plate. Xsp2 included 3 nM 6-alpha-fluorotestosterone and 1.5 nM norgestrel to stimulate the androgen receptor.ATG_mPXR_XSP2 is one of 29 assay components measured or calculated from the ATG_XSP2_multi-species_TRANS assay. It is designed to make measurements of mRNA induction, a form of inducible reporter, as detected with fluorescence intensity signals by Reverse transcription polymerase chain reaction (RT-PCR) and Capillary electrophoresis technology.The assay endpoint ATG_mPXR_XSP2 was analyzed in the positive analysis fitting direction relative to DMSO as the negative control and baseline of activity. Using a type of inducible reporter, measures of mRNA for gain-of-signal activity can be used to understand the reporter gene at the transcription factor-level as they relate to the gene PXR. Furthermore, this assay endpoint can be referred to as a primary readout, because this assay has produced multiple assay endpoints where this one serves a reporter gene function. To generalize the intended target to other relatable targets, this assay endpoint is annotated to the nuclear receptor intended target family, where the subfamily is non-steroidal.
Human liver HepG2 cells are transiently transfected with multiple reporter transcription units (MRTUs) in 6-well plates using FuGene 6 reagent (Roche; 3 ml FuGene/1 mg DNA). The MRTU constructs are regulated by a cis-regulating element (promoter). […] A major difference between the CIS and TRANS system is that in CIS activities of endogenous TFs are measured, whereas the TRANS assay evaluates changes in activities of exogenous, chimeric NR-Gal4 proteins. […] At the end of 24 hour incubation, total RNA was isolated using TriZol reagent (Invitrogen). The isolated RNA is then reverse-transcribed using oligo(dT) primer and Mo-MLV reverse transcriptase (Invitrogen) with DNAse I (Ambion) treatment for 30 min. […] The fragments were purified using Qiaquick PCR columns (Qiagen), analyzed on an ABI 3130xL genetic analyzer (Applied Biosystems) with peak positions identified by using a set of X-rhodamine (ROX)-labeled MapMarker1000 molecular weight standards (BioVentures). […]

[2] = tested on: zebrafish Peroxisome Proliferator-activated Receptor gamma (PPARg), gene 557037; assay: ATG_zfPPARg_XSP2: Attagene TRANS-FACTORIAL Multi-Species (XSP2) HepG2 Assay for zebrafish Peroxisome Proliferator-activated Receptor gamma (PPARg) (AID 2283833);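 further: actives increase reporter signal over DMSO so AC50 reflects activation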
Procedure, shortened: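 Multi-species TRANS format in HepG2, 24 h dosing; medium also contained 3 nM 6-alpha-fluorotestosterone and 1.5 nM norgestrel to stimulate androgen receptor. Zebrafish PPARg-GAL4 induced reporter mRNA was measured by RT-PCR/capillary electrophoresis.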

[3] = tested on: turtle Thyroid Hormone Receptor, alpha (TRa), gene 101949057; assay: ATG_trTRa_XSP2: Attagene TRANS-FACTORIAL Multi-Species (XSP1) HepG2 Assay for turtle Thyroid Hormone Receptor, alpha (TRa) (AID 2283834);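 further: hits raise reporter mRNA over the DMSO baseline so AC50 marks activators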
Procedure, shortened: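 Transfection of HepG2 with multiple reporter transcription units, then chemical dosing for 24 h. Total RNA was reverse-transcribed, reporter sequences PCR-amplified and FAM-labelled, then sized by capillary electrophoresis. DMSO served as baseline.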

[4] = biological target: zebrafish Thyroid Hormone Receptor beta (TRb), thrb (gene 30607) (UniProt Q9PVE4); assay: ATG_zfTRb_XSP2: Attagene TRANS-FACTORIAL Multi-Species (XSP1) HepG2 Assay for zebrafish Thyroid Hormone Receptor beta (TRb) (AID 2283836)
zebrafish Thyroid Hormone Receptor beta (TRb), thrb (gene 30607), sequence (Q9PVE4 whole entry, looked up): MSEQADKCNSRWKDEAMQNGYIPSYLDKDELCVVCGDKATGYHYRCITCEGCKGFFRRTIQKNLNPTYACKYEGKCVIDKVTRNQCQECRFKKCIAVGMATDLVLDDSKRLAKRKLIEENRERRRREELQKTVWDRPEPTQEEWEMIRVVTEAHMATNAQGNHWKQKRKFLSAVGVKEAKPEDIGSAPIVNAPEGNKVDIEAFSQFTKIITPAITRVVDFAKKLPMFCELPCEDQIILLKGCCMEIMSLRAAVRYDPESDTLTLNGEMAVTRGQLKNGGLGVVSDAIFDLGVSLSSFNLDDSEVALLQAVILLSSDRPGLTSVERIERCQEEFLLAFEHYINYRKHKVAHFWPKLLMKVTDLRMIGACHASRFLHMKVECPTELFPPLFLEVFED
Procedure, shortened: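 Transfect HepG2 with multiple reporter transcription units, dose chemical, incubate 24 h. Isolate RNA, reverse-transcribe, amplify and fluorescently label reporter sequences, digest with HpaI, then resolve by capillary electrophoresis. Positive direction fitted against DMSO.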

[5] = biological target: human Thyroid hormone Receptor alpha (TRa), THRA (gene 7067) (UniProt P10827); assay: ATG_hTRa_XSP2: Attagene TRANS-FACTORIAL Multi-Species (XSP2) HepG2 Assay for human Thyroid hormone Receptor alpha (TRa) (AID 2283838)
human Thyroid hormone Receptor alpha (TRa), THRA (gene 7067), sequence (P10827 whole entry, looked up, the tested form may be a part): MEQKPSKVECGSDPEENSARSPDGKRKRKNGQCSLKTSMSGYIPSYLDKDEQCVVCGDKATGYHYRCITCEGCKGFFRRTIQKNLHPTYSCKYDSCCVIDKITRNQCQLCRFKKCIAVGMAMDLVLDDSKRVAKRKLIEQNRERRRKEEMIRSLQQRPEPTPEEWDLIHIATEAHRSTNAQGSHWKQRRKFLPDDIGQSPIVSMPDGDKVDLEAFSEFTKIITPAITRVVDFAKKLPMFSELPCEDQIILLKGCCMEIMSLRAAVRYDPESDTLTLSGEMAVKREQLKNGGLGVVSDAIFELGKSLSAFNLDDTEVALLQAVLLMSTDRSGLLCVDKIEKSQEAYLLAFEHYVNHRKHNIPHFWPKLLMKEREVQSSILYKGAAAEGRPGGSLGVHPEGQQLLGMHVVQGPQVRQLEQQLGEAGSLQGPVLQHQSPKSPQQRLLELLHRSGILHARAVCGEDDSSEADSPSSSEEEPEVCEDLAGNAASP
Procedure, shortened: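 Reporter transcripts were read by RT-PCR with fluorescent primer extension, HpaI digestion and capillary electrophoresis. These came from HepG2 cells carrying multiplexed TRa-Gal4 TRANS constructs, harvested 24 hours after dosing. The medium also held 6-alpha-fluorotestosterone (3 nM) and norgestrel (1.5 nM), and increases were fitted against DMSO.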

[6] = biological target: frog Thyroid hormone Receptor alpha (TRa), thra-a (gene 397942) (UniProt P15204); assay: ATG_frTRa_XSP2: Attagene TRANS-FACTORIAL Multi-Species (XSP2) HepG2 Assay for frog Thyroid hormone Receptor alpha (TRa) (AID 2283839)
frog Thyroid hormone Receptor alpha (TRa), thra-a (gene 397942), sequence (P15204 whole entry, looked up, the tested form may be a part): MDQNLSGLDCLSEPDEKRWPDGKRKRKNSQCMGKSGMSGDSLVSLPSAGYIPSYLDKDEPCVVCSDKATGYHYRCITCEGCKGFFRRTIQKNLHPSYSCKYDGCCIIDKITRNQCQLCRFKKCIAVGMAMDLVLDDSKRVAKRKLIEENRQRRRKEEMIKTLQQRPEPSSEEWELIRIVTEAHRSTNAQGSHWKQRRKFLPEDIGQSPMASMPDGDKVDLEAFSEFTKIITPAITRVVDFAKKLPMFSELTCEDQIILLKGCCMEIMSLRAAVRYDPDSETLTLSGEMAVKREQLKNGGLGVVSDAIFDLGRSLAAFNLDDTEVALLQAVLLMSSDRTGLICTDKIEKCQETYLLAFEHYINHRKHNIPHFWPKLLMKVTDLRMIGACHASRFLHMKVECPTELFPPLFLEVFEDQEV
Procedure, shortened: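 Transfect HepG2 with multiple reporter units (GAL4-UAS), dose chemical, incubate 24 h. Isolate RNA, reverse-transcribe, PCR-amplify reporter, label with 6-FAM by primer extension, digest with HpaI, run capillary electrophoresis; induction scored against DMSO.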

[7] = ATG_M_61_XSP2: Attagene TRANS-FACTORIAL Multi-Species (XSP2) HepG2 Assay for M61 Transcription Factor (Internal Marker) (AID 2283835; active means hit-call score of the fitted dose curve at least 0.9, where 1 is the maximum; inactive means score below 0.9;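 further: active means a rise in signal above the DMSO baseline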)
Procedure, shortened: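 Internal background marker, read as RT-PCR/capillary-electrophoresis reporter mRNA 24 h post-dose in transiently transfected HepG2 cells. Androgen receptor stimulated with 3 nM 6-alpha-fluorotestosterone plus 1.5 nM norgestrel; gain of signal versus DMSO analysed.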

[8] = ATG_XTT_Cytotoxicity_XSP2: Cytotoxicity Assessment in the Attagene TRANS-FACTORIAL Multi-Species (XSP2) HepG2 Assay (AID 2283837)
Procedure, shortened: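 XTT-based cell number read-out in human HepG2 liver cells carrying transfected reporter units, measured 24 h after chemical dosing. Activity is signal loss versus DMSO baseline.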

[9] = biological target: zebrafish Thyroid Hormone Receptor alpha (TRa), thraa (gene 30670) (UniProt Q98867); assay: ATG_zfTRa_XSP2: Attagene TRANS-FACTORIAL Multi-Species (XSP1) HepG2 Assay for zebrafish Thyroid Hormone Receptor alpha (TRa) (AID 2283832);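 further: actives raise zebrafish TRa-Gal4 reporter transcript above DMSO baseline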
zebrafish Thyroid Hormone Receptor alpha (TRa), thraa (gene 30670), sequence (Q98867 whole entry, looked up, the tested form may be a part): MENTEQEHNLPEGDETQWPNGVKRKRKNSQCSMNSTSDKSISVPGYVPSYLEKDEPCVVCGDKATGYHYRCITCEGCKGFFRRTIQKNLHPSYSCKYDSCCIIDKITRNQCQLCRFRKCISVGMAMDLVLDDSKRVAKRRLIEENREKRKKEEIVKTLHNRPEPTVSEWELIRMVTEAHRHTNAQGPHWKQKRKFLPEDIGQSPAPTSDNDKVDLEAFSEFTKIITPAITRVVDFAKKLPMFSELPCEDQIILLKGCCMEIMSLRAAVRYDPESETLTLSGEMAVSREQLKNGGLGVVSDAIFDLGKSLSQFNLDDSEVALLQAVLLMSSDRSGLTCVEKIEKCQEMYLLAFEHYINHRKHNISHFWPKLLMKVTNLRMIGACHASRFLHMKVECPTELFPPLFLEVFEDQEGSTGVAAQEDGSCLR
Procedure, shortened: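 HepG2, transient MRTU transfection, exogenous NR-Gal4 chimeras; 24 h dosing; mRNA readout via RT-PCR/CE fluorescence; positive direction vs DMSO.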

[10] = biological target: human Thyroid hormone Receptor beta (TRb), THRB (gene 7068) (UniProt P10828); assay: ATG_hTRb_XSP2: Attagene TRANS-FACTORIAL Multi-Species (XSP2) HepG2 Assay for human Thyroid hormone Receptor beta (TRb) (AID 2283840);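 further: actives raise reporter mRNA so potency reflects agonist-like gain of signal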
human Thyroid hormone Receptor beta (TRb), THRB (gene 7068), sequence (P10828 whole entry, looked up, the tested form may be a part): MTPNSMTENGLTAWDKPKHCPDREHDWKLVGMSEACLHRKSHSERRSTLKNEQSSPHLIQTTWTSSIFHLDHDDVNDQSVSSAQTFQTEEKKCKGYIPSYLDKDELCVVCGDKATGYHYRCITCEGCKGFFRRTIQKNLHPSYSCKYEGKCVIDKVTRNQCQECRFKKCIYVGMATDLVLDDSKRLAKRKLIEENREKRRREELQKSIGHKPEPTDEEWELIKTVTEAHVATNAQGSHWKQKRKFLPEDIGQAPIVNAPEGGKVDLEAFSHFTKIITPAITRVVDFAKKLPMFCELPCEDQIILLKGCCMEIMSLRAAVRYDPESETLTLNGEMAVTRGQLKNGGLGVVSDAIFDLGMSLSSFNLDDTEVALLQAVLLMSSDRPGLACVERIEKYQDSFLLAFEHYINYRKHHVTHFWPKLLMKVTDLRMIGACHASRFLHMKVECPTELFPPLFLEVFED
Procedure, shortened: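 Transient transfection of human HepG2 with multi-species NR-Gal4/GAL4-UAS reporter constructs; 24 h compound treatment; RNA isolation, reverse transcription, PCR and HpaI digest; capillary electrophoresis of labeled fragments; activity fitted upward versus DMSO.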

Measured: AC50

CCCc1cc(=O)[nH]c(=S)[nH]1
inactive: [1] | [2] | [3] | [4] | [5] | [6]

CC(=O)C(C)=CC1C(C)=CCCC1(C)C (centres undefined)
active: [1] 8.16 µM and 12.9 µM
not listed: [5] | [9] | [10]
inactive: all other assays above

C=CCOC(=O)c1ccccc1C(=O)OCC=C
active: [1] 27.5 µM
inactive: [1] | [9] | [2] | [3] | [7] | [4] | [8] | [5] | [6] | [10]

CC(C)(C)c1cc(O)c(C(C)(C)C)cc1O
inactive: [9] | [2] | [7] | [4] | [6]

Source: PubChem BioAssay (EPA / NIEHS)
